These entries were drawn from the full list.
Vaccinia inh: blocks a specific stage of Vaccinia orthopoxvirus infection; Vaccinia-infected cells, mCherry/Venus stage reporter fluorescence; stronger effect = lower value; activity change (mCherry), % (concentration not given with the values); hit rate 0.01% among 89,000; AID 1053133; in the data active = activity change below about -37%, passing the limit was not always enough; tested in A549 cells
* hit, by the source's call.

SMILES | Vaccinia inh
CCS(=O)(=O)N1CCC2(CC1)CN(S(=O)(=O)c1ccccc1)[C@H](CO)c1c2c2ccc(OC)cc2n1C | -4
C[C@H](CO)N1C[C@H](C)[C@H](CN(C)Cc2ccncc2)Oc2c(NC(=O)C3CCCCC3)cccc2C1=O | 8
CN(C)C(=O)c1ccc(-c2ccc3c(c2)[C@H]2[C@H](CCN2Cc2ccc4c(c2)OCO4)[C@@H](CO)N3)cc1 | -22
CC(C)NC(=O)Nc1ccc2c(c1)C(=O)N(C)[C@H]1CC[C@@H](CC(=O)NCC3CCCCC3)O[C@H]1CO2 | -2
CN(C)C(=O)c1ccc(-c2cccc(-c3nc(C(=O)NC4CCCC4)cc4c3[C@@H](CCO)N([S@](=O)C(C)(C)C)C4)c2)cc1 | -17
CCNC(=O)C[C@H]1CC[C@H]2[C@@H](COc3ccc(NC(=O)c4ccc(F)cc4)cc3C(=O)N2C)O1 | -1
Cc1noc(C)c1S(=O)(=O)Nc1cccc2c1O[C@@H](CN(C)Cc1ccc(C(=O)Nc3ccccc3N)cc1)[C@@H](C)CN([C@@H](C)CO)C2=O | 13
C[C@@H]1CCCCO[C@@H](CN(C)C(=O)c2ccncc2)[C@@H](C)CN([C@@H](C)CO)C(=O)c2cc(NC(=O)C3CCCCC3)ccc2O1 | 5
O=C(c1ccccc1)N1CC2(C1)[C@H](c1ccccc1)[C@@H](CO)N2CC1CC1 | 11
COCCNC(=O)c1cc2c(c(-c3cccc(-c4cccc(F)c4)c3)n1)[C@@H](CCO)N([S@](=O)C(C)(C)C)C2 | -17
Cc1noc(C)c1NC(=O)Nc1ccc2c(c1)C(=O)N([C@H](C)CO)C[C@H](C)[C@H](CN(C)C(=O)C1CCCCC1)OCCCC[C@H](C)O2 | 15
O=C(CCN1CCCCC1)NCC[C@H]1CC[C@H](NC(=O)C2CC2)[C@H](CO)O1 | -6
CCOC(=O)C1=CC[C@@H](c2ccc3ccccc3n2)[C@@H]1C(=O)c1ccccc1 | 5
C[C@@H]1CN([C@H](C)CO)C(=O)Cc2cc(NC(=O)Nc3ccc4c(c3)OCO4)ccc2O[C@H]1CN(C)C(=O)Nc1cccc2ccccc12 | 7
CCCNC(=O)[C@H]1[C@H](CO)[C@H]2Cn3c(ccc(-c4ccccc4F)c3=O)[C@H]2N1C | 6
CC(=O)N(C)C[C@@H]1Oc2ncc(/C=C/c3ccccc3)cc2C(=O)N([C@H](C)CO)C[C@H]1C | -14
CC(C)NC(=O)N(C)C[C@@H]1OCCCC[C@H](C)Oc2ccc(NS(=O)(=O)c3ccc(Cl)cc3)cc2C(=O)N([C@H](C)CO)C[C@H]1C | 4
CN(C)C(=O)c1ccc(-c2cccc(-c3nc(C(=O)NCc4ccccc4)cc4c3[C@@H](CCO)N([S@](=O)C(C)(C)C)C4)c2)cc1 | -15
COc1ccc2c3c([nH]c2c1)[C@H](CO)N(C(=O)C1CC1)CC31CN(C)C1 | -19
CO[C@@H]1CN(C)C(=O)c2ccc(NC(=O)c3ccc(F)cc3)cc2OC[C@@H](C)N(C(=O)c2ccc(F)cc2)C[C@@H]1C | -5
C[C@@H]1CN([C@@H](C)CO)C(=O)Cc2cc(NC(=O)c3ccncc3)ccc2O[C@H]1CN(C)S(=O)(=O)c1ccc(Cl)cc1 | 13
O=C([C@@H]1[C@@H](CO)[C@@H]2Cn3c(cccc3=O)[C@@H]2N1Cc1ccccc1Cl)N1CCCCC1 | 6
O=C(C1CCCC1)N1CC(=O)N2[C@@H](CO)[C@@H](c3ccc(C#CCc4ccccc4)cc3)[C@@H]2C1 | -7
O=C(O)C[C@@H]1CC[C@H](NC(=O)CCN2CCCCC2)[C@@H](CO)O1 | 24
CN1CCN(C(=O)c2cc3c(c(-c4cccc(Br)c4)n2)[C@H](CCO)N([S@@](=O)C(C)(C)C)C3)CC1 | 5
SMILES | Vaccinia inh
CN(C)C(=O)c1ccc(-c2ccc3c(c2)[C@H]2[C@H](CCN2C(=O)c2ccccc2)[C@H](CO)N3)cc1 | -9
C[C@H](CO)N1C[C@H](C)[C@H](CN(C)C(=O)Nc2ccc(F)cc2)Oc2ccc(NC(=O)Nc3ccc(C(F)(F)F)cc3)cc2C1=O | 3
CCC(=O)N1C[C@@H](C)[C@@H](OC)CN(C)C(=O)c2ccc(NC(=O)Nc3ccccc3)cc2OC[C@@H]1C | -5
C[C@@H]1CN([C@@H](C)CO)C(=O)c2cccc(NS(=O)(=O)c3ccc(F)cc3)c2O[C@H]1CN(C)S(=O)(=O)c1ccc(Cl)cc1 | 24
C[C@@H]1CN([C@H](C)CO)C(=O)c2cc(NC(=O)Nc3ccc(C(F)(F)F)cc3)ccc2O[C@@H](C)CCCCO[C@H]1CN(C)C(=O)c1ccccc1 | -6
O=C(C[C@H]1C=C[C@H](NC(=O)Nc2cccc(F)c2)[C@@H](CO)O1)NCC1CC1 | -6
O=C(C1CC1)N1CCCCN2[C@H](CO)[C@@H](c3ccc(C#CC4(O)CCCC4)cc3)[C@@H]2C1 | 19
CO[C@@H]1CN(C)C(=O)c2ccc(NC(=O)CC(F)(F)F)cc2OC[C@H](C)N(C(=O)C2CC2)C[C@@H]1C | 7
C[C@@H]1CN([C@@H](C)CO)C(=O)c2cc(NS(=O)(=O)c3ccc(F)cc3)ccc2O[C@H]1CN(C)C(=O)Nc1ccc(C(F)(F)F)cc1 | 14
CCCNC(=O)N1C[C@H]2[C@@H](c3ccccc31)[C@@H](CO)N2Cc1ccc(OC)cc1 | 13
